# Rows were chosen to be rich in hits. Some 2.3% of all compounds tested hit in one or more screens of this group.
# Fam108B inh: mouse Fam108B serine hydrolase inhibitors, primary screen, counter-screen for RBBP9 inhibitor project, biochemical, fluorescence polarization; recombinant Fam108B, FP-Rh probe fluorescence polarization; actives 0.33% (n = 300,000); inhibition, % at 9.51 µM;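 active = inhibition above the screen mean inhibition plus 3 SD, computed separately per campaign, cut at about 18% in these data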;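 also: inhibitors lower polarization as less probe binds the enzyme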
# GSTO1 inh: inhibitors of recombinant GSTO1, primary screen, counter-screen for RBBP9 inhibitor project, biochemical, fluorescence polarization; activity-based probe fluorescence polarization; AID 1974, 2009; Glutathione S-transferase omega-1 (Homo sapiens), P78417; actives 1.1% (n = 300,000); inhibition, % at 5.96 µM;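 active = inhibition above the campaign mean inhibition plus 3 SD, cut at about 35% in these data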;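 also: 0% = GSTO1-1 with DMSO and 100% = wells lacking GSTO1-1 enzyme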
# PME-1 inh: PME-1 inhibitors via competitive probe labeling, primary screen, biochemical, fluorescence polarization, FP-Rh probe, HTS | actives 0.53% (n = 320,000) | recombinant PME-1 | inhibition, % at 5.9 µM;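 active = inhibition above the campaign mean of all compounds plus 3 SD, cut at about 26% in these data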;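 also: competitive labeling of PME-1 active site by serine hydrolase directed probe; 0% = PME-1 with DMSO and 100% = wells lacking PME-1 enzyme; inhibitors block probe labeling so polarization falls and inhibition rises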
# PAD4 FP inh: human PAD4 inhibitors, primary screen, biochemical, fluorescence polarization, 1536-well format; AID 485272, 2010; Protein-arginine deiminase type-4 (Homo sapiens), Q9UM07; recombinant PAD4, RCA probe fluorescence polarization; actives 0.41% (n = 330,000); inhibition, % at 6.36 µM;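 active = percent inhibition above a cutoff equal to the mean of all tested compounds plus 3 SD, cut at about 15% in these data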;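 also: 0% = PAD4 with RCA probe and DMSO and 100% = probe without PAD4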
# Target sequence (Q9UM07 whole entry, looked up): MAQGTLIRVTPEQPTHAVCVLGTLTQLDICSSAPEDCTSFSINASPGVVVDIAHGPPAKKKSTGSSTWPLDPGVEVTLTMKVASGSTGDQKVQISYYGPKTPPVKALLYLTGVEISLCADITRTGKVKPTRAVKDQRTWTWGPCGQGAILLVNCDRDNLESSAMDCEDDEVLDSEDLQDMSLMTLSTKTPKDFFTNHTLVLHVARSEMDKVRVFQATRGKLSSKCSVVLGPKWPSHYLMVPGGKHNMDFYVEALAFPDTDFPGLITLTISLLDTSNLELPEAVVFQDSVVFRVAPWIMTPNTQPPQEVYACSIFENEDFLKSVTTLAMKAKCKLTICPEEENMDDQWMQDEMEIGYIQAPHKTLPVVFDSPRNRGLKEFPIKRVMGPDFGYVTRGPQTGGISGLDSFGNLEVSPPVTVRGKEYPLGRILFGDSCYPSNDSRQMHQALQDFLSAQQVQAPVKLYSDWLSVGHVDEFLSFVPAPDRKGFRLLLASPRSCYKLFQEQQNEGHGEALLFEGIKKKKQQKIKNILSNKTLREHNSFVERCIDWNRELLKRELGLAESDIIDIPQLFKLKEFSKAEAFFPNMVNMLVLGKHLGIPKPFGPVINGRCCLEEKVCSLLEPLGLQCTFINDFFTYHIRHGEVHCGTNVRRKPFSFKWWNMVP
# pPAFAH inh: pPAFAH enzyme inhibitors, primary screen, biochemical, fluorescence polarization, human | Platelet-activating factor acetylhydrolase (Homo sapiens), Q13093 | recombinant pPAFAH, FP-rhodamine probe fluorescence polarization | inhibition, % at 3.39 µM | actives 1.5% (n = 330,000) | AID 463082, 2010;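 active = inhibition above the mean inhibition across the screen plus 3 SD, cut at about 25% in these data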;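 also: inhibitors block binding of the rhodamine activity-based probe so polarization drops; 0% = enzyme with DMSO and 100% = wells lacking pPAFAH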
# pPAFAH confirm: pPAFAH (PLA2G7) enzyme inhibitors, confirmation, biochemical, fluorescence polarization, human; inhibition, % at 3.39 µM; recombinant pPAFAH, FP-Rh probe fluorescence polarization; actives 72% (n = 2,300); shares compounds with pPAFAH inh;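 active = mean inhibition of the triplicate above the hit cutoff set for the earlier primary screen, cut at about 25% in these data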;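 also: 0% = enzyme with DMSO and 100% = wells lacking pPAFAH enzyme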
# * = called active by the depositor; / = not tested or not shown.
SMILES,Fam108B inh,GSTO1 inh,PME-1 inh,PAD4 FP inh,pPAFAH inh,pPAFAH confirm
Cc1c(N2C(=O)c3ccccc3C2(O)c2ccccc2)c(=O)n(-c2ccccc2)n1C (stereo unspecified),1,2,-10,3,-10,/
CC(C(=O)NCc1ccc(F)cc1)c1ccc([N+](=O)[O-])cc1 (stereo unspecified),-2,18,-1,-2,3,/
COC(=O)Cn1cc([N+](=O)[O-])nc1C,-6,17,-6,-5,1,/
CC(=O)N1CCN(C(=O)c2ccc3oc(CCCc4ccccc4)nc3c2)CC1,0,1,6,-4,4,/
O=C(CSc1ccc(-c2ccco2)nn1)c1cccc([N+](=O)[O-])c1,9,12,6,0,38*,10
COC(=O)Cc1ccc(NC(=S)NCCO)cc1,0,3,-2,-2,1,/
CN(CC(=O)Nc1ccc(Cl)cc1)C(=O)c1ccc(-n2cncn2)c([N+](=O)[O-])c1,-7,9,-3,-1,71*,0
Cc1cc(/C=N/Nc2ccc([N+](=O)[O-])cn2)c(C)n1-c1ccc(C(=O)O)cc1,3,19,8,2,54*,18
CCOC(=O)N1CCN(CC(=O)Nc2ccc(F)c(F)c2F)CC1,-5,8,2,-1,4,/
CCN(CC(=O)Nc1c(F)cccc1F)C(=O)CCc1nc2sc3c(c2c(=O)[nH]1)CCCC3,1,14,1,-2,18,/
O=C(CCC(=O)NCCCc1ccccc1)NCCCc1ccccc1,1,0,10,-1,10,/
O=C(NCCN1CCOCC1)c1ccc(NS(=O)(=O)c2ccccc2)cc1,0,-1,-1,-4,7,/
Cc1ccc(NC(=S)NNc2ccc(C(=O)O)cc2[N+](=O)[O-])cc1C,5,36*,13,1,35*,39*
COc1ccccc1N1C(=O)c2ccc(C(=O)Nc3nccs3)cc2C1=O,0,-1,1,0,43*,1
COc1ccc(CC(=O)Nc2cccc(/C(C)=N/NC(=O)c3cccc([N+](=O)[O-])c3)c2)cc1,1,0,-2,-1,80*,5
CCSC1=NCCN1C(=O)C(C)(C)Oc1ccc(Cl)cc1,0,2,8,0,2,/
Cc1cc(NS(=O)(=O)c2ccc(Nc3nc(-c4sc(N)nc4C)cs3)cc2)no1,15,37*,-8,-21,46*,42*
O=C1NN(c2ccc(Br)cc2)C(=O)/C1=C\c1ccc(O)cc1O,12,29,11,-1,37*,25*
CCOCCn1c(=O)c2c(nc3n2CCCN3Cc2ccccc2)n(C)c1=O,1,0,1,3,42*,3
Brc1ccc(-c2cn3nc4c(nc3n2)CCCC4)cc1,-2,7,-6,-11,3,/
CCOC(=O)Cc1csc(SCC(=O)Nc2sc3c(c2C(N)=O)CCC3)n1,9,12,-4,-6,37*,19
Cc1ccccc1-c1nc(CN(C)C(C)c2ccon2)c(C)o1 (stereo unspecified),1,-2,-1,1,1,/
CCOC(=O)C(N)CSC1CC(=O)N(CCc2ccccc2)C1=O (stereo unspecified),-5,-4,0,-6,-6,/
c1ccc(Nc2c(-c3ccco3)nc3ccccn23)cc1,3,3,4,-3,1,/
Oc1c(Br)cc(/C=N/NC(=S)NCc2ccco2)cc1Br,8,20,7,2,41*,57*
CC1=Nc2ccccc2/C1=C/c1nc(-c2ccc(C)s2)oc1O,4,4,3,6,11,/
Cc1nn(-c2cccc(C(F)(F)F)c2)c(Cl)c1/C=N/Nc1cccc(C(=O)O)c1,4,-1,16,-3,35*,35*
COc1ccc(-n2cccc2/C=C2\C(=N)N3N=C(c4ccco4)SC3=NC2=O)cc1,3,-36,5,3,47*,63*
COc1ccc(S(=O)(=O)N2CCC3(CC2)CC(=O)c2ccccc2O3)cc1OC,0,-6,-6,-3,-2,/
